{
  "source": "paper PMC11574364",
  "experiment_in_all_cases": "protein domain microarray probed with biotinylated miRNA; Domain array: 20 mM Tris-HCl pH 7.4, 200 mM KCl, 0.2 mM EDTA, 0.05% NP40, 2 ug/ul heparin, overnight 4 C. ORF array: PBS pH 7.0 with RNase inhibitor, 100 ng RNA; high values mean tight binding",
  "conditions_in_all_cases": "ssRNA",
  "key": {"CELF2(1-2)": {"biological_target": "CELF2(1-2) (Homo sapiens, UniProt O95319)", "sequence (O95319 19-241)": "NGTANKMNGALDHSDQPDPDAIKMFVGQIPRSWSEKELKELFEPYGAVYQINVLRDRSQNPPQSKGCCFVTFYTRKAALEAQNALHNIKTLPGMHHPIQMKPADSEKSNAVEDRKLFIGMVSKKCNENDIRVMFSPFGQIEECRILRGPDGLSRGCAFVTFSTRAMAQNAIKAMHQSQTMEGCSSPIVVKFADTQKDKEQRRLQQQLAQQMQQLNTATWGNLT"}, "Acinus(1)": {"biological_target": "T1, Acinus(1) (Homo sapiens, UniProt Q9UKV3)", "T1 sequence": "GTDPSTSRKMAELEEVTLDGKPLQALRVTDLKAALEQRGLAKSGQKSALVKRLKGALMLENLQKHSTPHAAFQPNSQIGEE"}, "CELF4(1-2)": {"biological_target": "CELF4(1-2) (Homo sapiens, UniProt Q9BZC1)", "sequence (Q9BZC1 31-250)": "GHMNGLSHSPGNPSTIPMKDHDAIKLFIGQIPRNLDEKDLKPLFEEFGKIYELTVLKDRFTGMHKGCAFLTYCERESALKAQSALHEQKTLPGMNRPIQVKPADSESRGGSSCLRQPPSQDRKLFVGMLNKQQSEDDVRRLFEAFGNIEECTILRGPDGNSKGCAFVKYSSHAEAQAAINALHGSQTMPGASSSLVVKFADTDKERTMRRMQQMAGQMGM"}, "BOLL": {"biological_target": "T2, BOLL (Homo sapiens, UniProt Q8N9W6)", "T2 sequence": "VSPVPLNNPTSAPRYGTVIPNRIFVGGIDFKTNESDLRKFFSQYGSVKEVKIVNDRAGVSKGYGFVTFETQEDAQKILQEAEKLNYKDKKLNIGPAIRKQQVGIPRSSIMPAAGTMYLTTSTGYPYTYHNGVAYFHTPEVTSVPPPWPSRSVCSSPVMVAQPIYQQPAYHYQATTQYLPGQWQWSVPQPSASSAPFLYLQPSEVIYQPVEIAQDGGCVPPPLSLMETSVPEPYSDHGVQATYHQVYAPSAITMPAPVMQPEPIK"}, "CELF1(1-2)": {"biological_target": "CELF1(1-2) (Homo sapiens, UniProt Q92879)", "sequence (Q92879 1-210)": "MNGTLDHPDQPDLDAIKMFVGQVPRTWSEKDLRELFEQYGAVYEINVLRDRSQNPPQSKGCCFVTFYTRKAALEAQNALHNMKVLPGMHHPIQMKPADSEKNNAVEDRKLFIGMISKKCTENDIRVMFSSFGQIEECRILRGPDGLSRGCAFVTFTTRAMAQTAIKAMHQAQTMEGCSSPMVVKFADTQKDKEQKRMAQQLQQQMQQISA"}, "CELF4(3)": {"biological_target": "CELF4(3) (Homo sapiens, UniProt Q9BZC1)", "sequence (Q9BZC1 380-486)": "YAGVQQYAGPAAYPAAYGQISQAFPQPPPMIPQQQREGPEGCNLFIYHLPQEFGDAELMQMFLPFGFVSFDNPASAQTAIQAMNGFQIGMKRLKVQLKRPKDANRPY"}, "CELF2(3)": {"biological_target": "CELF2(3) (Homo sapiens, UniProt O95319)", "sequence (O95319 396-508)": "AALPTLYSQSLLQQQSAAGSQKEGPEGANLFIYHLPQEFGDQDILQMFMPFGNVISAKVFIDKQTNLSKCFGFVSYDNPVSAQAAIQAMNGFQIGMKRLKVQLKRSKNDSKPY"}, "CELF1(3)": {"biological_target": "CELF1(3) (Homo sapiens, UniProt Q92879)", "sequence (Q92879 370-486)": "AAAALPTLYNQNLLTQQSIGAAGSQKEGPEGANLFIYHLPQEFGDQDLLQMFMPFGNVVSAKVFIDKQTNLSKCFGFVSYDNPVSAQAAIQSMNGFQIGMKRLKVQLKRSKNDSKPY"}, "A2BP1": {"biological_target": "T3, A2BP1 (Homo sapiens, UniProt Q9NWB1)", "T3 sequence": "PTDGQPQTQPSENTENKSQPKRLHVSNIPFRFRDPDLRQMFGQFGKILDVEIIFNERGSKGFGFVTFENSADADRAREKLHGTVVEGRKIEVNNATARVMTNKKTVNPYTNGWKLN"}, "G3BP-2": {"biological_target": "T4, G3BP-2 (Homo sapiens, UniProt Q9UN86)", "T4 sequence": "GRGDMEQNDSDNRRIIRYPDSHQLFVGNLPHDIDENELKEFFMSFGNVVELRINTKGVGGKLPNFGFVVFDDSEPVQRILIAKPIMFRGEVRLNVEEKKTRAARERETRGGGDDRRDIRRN"}},
  "data": [
    {"sequence": "UGAGGUAGUAGGUUGUAUGGUU", "values": [
      {"measurement": "binding signal", "setting": "CELF2(1-2)", "result": "79.94 ± 0.219", "unit": "fluorescence intensity"},
      {"measurement": "binding signal", "setting": "Acinus(1)", "result": "162 ± 13.3", "unit": "fluorescence intensity"},
      {"measurement": "binding signal", "setting": "CELF4(1-2)", "result": "96 ± 8.15", "unit": "fluorescence intensity"},
      {"measurement": "binding signal", "setting": "BOLL", "result": "423 ± 34.1", "unit": "fluorescence intensity"},
      {"measurement": "binding signal", "setting": "CELF1(1-2)", "result": "24.5 ± 18.4", "unit": "fluorescence intensity"},
      {"measurement": "binding signal", "setting": "CELF4(3)", "result": "24.3 ± 1.9", "unit": "fluorescence intensity"},
      {"measurement": "binding signal", "setting": "CELF2(3)", "result": "2750 ± 76", "unit": "fluorescence intensity"},
      {"measurement": "binding signal", "setting": "CELF1(3)", "result": "2750 ± 97.5", "unit": "fluorescence intensity"},
      {"measurement": "binding signal", "setting": "A2BP1", "result": "2938 ± 25.1", "unit": "fluorescence intensity"},
      {"measurement": "binding signal", "setting": "G3BP-2", "result": "697 ± 11.7", "unit": "fluorescence intensity"}
    ]},
    {"sequence": "CAGUGCAAUGAUGAAAGGGCAU", "values": [
      {"measurement": "binding signal", "setting": "CELF2(1-2)", "result": "48.3 ± 1.66", "unit": "fluorescence intensity"},
      {"measurement": "binding signal", "setting": "Acinus(1)", "result": "130 ± 7.88", "unit": "fluorescence intensity"},
      {"measurement": "binding signal", "setting": "CELF4(1-2)", "result": "68.5 ± 5.81", "unit": "fluorescence intensity"},
      {"measurement": "binding signal", "setting": "BOLL", "result": "433.1 ± 0.594", "unit": "fluorescence intensity"},
      {"measurement": "binding signal", "setting": "CELF1(1-2)", "result": "29.4 ± 2.27", "unit": "fluorescence intensity"},
      {"measurement": "binding signal", "setting": "CELF4(3)", "result": "22.5 ± 0.509", "unit": "fluorescence intensity"},
      {"measurement": "binding signal", "setting": "CELF2(3)", "result": "1010 ± 110", "unit": "fluorescence intensity"},
      {"measurement": "binding signal", "setting": "CELF1(3)", "result": "1043.4 ± 0.00707", "unit": "fluorescence intensity"},
      {"measurement": "binding signal", "setting": "A2BP1", "result": "3922 ± 30.6", "unit": "fluorescence intensity"},
      {"measurement": "binding signal", "setting": "G3BP-2", "result": "1910 ± 49.7", "unit": "fluorescence intensity"}
    ]},
    {"sequence": "UGAGGUAGUAGGUUGUGUGGUU", "values": [
      {"measurement": "binding signal", "setting": "CELF2(1-2)", "result": "156 ± 18.9", "unit": "fluorescence intensity"},
      {"measurement": "binding signal", "setting": "Acinus(1)", "result": "330 ± 24.8", "unit": "fluorescence intensity"},
      {"measurement": "binding signal", "setting": "CELF4(1-2)", "result": "241 ± 6.35", "unit": "fluorescence intensity"},
      {"measurement": "binding signal", "setting": "BOLL", "result": "986 ± 65.6", "unit": "fluorescence intensity"},
      {"measurement": "binding signal", "setting": "CELF1(1-2)", "result": "32.2 ± 23.1", "unit": "fluorescence intensity"},
      {"measurement": "binding signal", "setting": "CELF4(3)", "result": "33.3 ± 4.99", "unit": "fluorescence intensity"},
      {"measurement": "binding signal", "setting": "CELF2(3)", "result": "2850 ± 134", "unit": "fluorescence intensity"},
      {"measurement": "binding signal", "setting": "CELF1(3)", "result": "2820 ± 118", "unit": "fluorescence intensity"},
      {"measurement": "binding signal", "setting": "A2BP1", "result": "3130 ± 57", "unit": "fluorescence intensity"},
      {"measurement": "binding signal", "setting": "G3BP-2", "result": "967 ± 16.3", "unit": "fluorescence intensity"}
    ]},
    {"sequence": "UAGCUUAUCAGACUGAUGUUGA", "values": [
      {"measurement": "binding signal", "setting": "CELF2(1-2)", "result": "21.3 ± 6.6", "unit": "fluorescence intensity"},
      {"measurement": "binding signal", "setting": "CELF4(1-2)", "result": "20.5 ± 0.276", "unit": "fluorescence intensity"},
      {"measurement": "binding signal", "setting": "BOLL", "result": "567 ± 57.8", "unit": "fluorescence intensity"},
      {"measurement": "binding signal", "setting": "CELF1(1-2)", "result": "45.6 ± 13.3", "unit": "fluorescence intensity"},
      {"measurement": "binding signal", "setting": "CELF2(3)", "result": "1040 ± 177", "unit": "fluorescence intensity"},
      {"measurement": "binding signal", "setting": "CELF1(3)", "result": "1160 ± 14.2", "unit": "fluorescence intensity"},
      {"measurement": "binding signal", "setting": "A2BP1", "result": "2210 ± 93.6", "unit": "fluorescence intensity"},
      {"measurement": "binding signal", "setting": "G3BP-2", "result": "330 ± 22.3", "unit": "fluorescence intensity"}
    ]},
    {"sequence": "UGAGGUAGUAGGUUGUAUAGUU", "values": [
      {"measurement": "binding signal", "setting": "CELF2(1-2)", "result": "29.8 ± 2.19", "unit": "fluorescence intensity"},
      {"measurement": "binding signal", "setting": "Acinus(1)", "result": "37 ± 6.58", "unit": "fluorescence intensity"},
      {"measurement": "binding signal", "setting": "CELF4(1-2)", "result": "30.5 ± 1.88", "unit": "fluorescence intensity"},
      {"measurement": "binding signal", "setting": "BOLL", "result": "175 ± 17.3", "unit": "fluorescence intensity"},
      {"measurement": "binding signal", "setting": "CELF2(3)", "result": "2178 ± 19.2", "unit": "fluorescence intensity"},
      {"measurement": "binding signal", "setting": "CELF1(3)", "result": "2270 ± 106", "unit": "fluorescence intensity"},
      {"measurement": "binding signal", "setting": "A2BP1", "result": "1110 ± 13.1", "unit": "fluorescence intensity"},
      {"measurement": "binding signal", "setting": "G3BP-2", "result": "117 ± 15.5", "unit": "fluorescence intensity"}
    ]},
    {"sequence": "AGAGGUAGUAGGUUGCAUAGUU", "values": [
      {"measurement": "binding signal", "setting": "CELF2(1-2)", "result": "63.2 ± 10.6", "unit": "fluorescence intensity"},
      {"measurement": "binding signal", "setting": "Acinus(1)", "result": "144 ± 9.49", "unit": "fluorescence intensity"},
      {"measurement": "binding signal", "setting": "CELF4(1-2)", "result": "73.4 ± 2.28", "unit": "fluorescence intensity"},
      {"measurement": "binding signal", "setting": "BOLL", "result": "995 ± 54.2", "unit": "fluorescence intensity"},
      {"measurement": "binding signal", "setting": "CELF1(1-2)", "result": "20.1 ± 13.8", "unit": "fluorescence intensity"},
      {"measurement": "binding signal", "setting": "CELF4(3)", "result": "28.9 ± 2.98", "unit": "fluorescence intensity"},
      {"measurement": "binding signal", "setting": "CELF2(3)", "result": "2420 ± 70.3", "unit": "fluorescence intensity"},
      {"measurement": "binding signal", "setting": "CELF1(3)", "result": "2720 ± 64", "unit": "fluorescence intensity"},
      {"measurement": "binding signal", "setting": "A2BP1", "result": "4220 ± 134", "unit": "fluorescence intensity"},
      {"measurement": "binding signal", "setting": "G3BP-2", "result": "942 ± 20.8", "unit": "fluorescence intensity"}
    ]}
  ]
}
